Test results from PubChem BioAssay (Tox21).
Unmarked numbers belong to inactive results. Results filed as inconclusive are left out. Entries that show only a call come without a potency. Activity calls are given as the source filed them. Unless noted, calls come from the whole dose curve; as a rule, active = well fitted curve in the direction sought with a large enough effect in the repeat runs; inconclusive = weak or mixed curves; inactive = no such curve, though single readings can be large; an effect the other way counts as inactive or inconclusive.

Experiments:
[1] = qHTS assay to identify small molecule agonists of the estrogen receptor alpha (ER-alpha) signaling pathway in the presence of an antagonist - cell viability counter screen (AID 1259386);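 note: cells exposed to compounds for 22 h at 37 °C before the viability read; nearly all actives have a fitted effect of over 30% in size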; note: potency is the fitted concentration of half-maximal effect
Method in brief: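 In this counter screen, compound effects on VM7Luc4E2 viability were tested in the presence of the antagonist ICI-182,780 at 10.0nM final. Compounds were dosed at 15 concentrations, exposure lasted 22hr, and the CellTiter-Fluor signal was read.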

[2] = molecular target: Progesterone receptor (Homo sapiens) (UniProt P06401); assay: qHTS assay to identify small molecule agonists of the progesterone receptor (PR) signaling pathway (AID 1346784; calls by dose curve; note: nearly all actives have a fitted effect of over 30% in size)
Chain of Progesterone receptor (Homo sapiens) (P06401 whole entry, looked up): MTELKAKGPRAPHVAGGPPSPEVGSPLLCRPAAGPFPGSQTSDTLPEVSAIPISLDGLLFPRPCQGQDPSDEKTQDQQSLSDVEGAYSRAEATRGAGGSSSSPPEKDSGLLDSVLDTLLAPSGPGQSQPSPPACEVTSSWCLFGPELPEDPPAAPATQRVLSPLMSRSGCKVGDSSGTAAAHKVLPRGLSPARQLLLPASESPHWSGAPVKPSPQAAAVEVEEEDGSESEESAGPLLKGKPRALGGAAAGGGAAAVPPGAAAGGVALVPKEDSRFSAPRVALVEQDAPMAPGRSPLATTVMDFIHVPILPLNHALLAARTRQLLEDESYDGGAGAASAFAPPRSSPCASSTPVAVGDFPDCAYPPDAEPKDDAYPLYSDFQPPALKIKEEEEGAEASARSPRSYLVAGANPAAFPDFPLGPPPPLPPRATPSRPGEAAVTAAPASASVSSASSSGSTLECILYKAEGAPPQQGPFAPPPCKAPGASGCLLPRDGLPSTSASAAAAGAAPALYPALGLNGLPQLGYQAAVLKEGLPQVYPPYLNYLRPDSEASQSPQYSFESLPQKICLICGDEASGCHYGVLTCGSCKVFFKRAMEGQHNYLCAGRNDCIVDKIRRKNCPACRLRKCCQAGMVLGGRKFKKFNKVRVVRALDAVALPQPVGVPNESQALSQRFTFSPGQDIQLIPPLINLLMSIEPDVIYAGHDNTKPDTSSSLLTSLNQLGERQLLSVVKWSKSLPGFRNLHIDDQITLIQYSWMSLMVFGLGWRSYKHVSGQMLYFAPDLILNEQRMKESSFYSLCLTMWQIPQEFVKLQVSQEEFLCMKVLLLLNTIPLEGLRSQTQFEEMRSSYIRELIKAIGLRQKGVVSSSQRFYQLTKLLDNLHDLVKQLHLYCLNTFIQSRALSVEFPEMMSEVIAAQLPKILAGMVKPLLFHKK
Method in brief: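 Using charcoal-stripped serum (2%) to limit endogenous steroids, PR-UAS-bla HEK 293T cells received compounds for 16 hr at 37C after 6 hr plating; beta-lactamase FRET fluorescence was recorded following 2 hr substrate loading at room temperature.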

[3] = qHTS assay to identify small molecule antagonists of the progesterone receptor (PR) signaling pathway - cell viability counter screen (AID 1346798); note: series mostly up to about 92 µM; nearly all actives have a fitted effect of over 50% in size
Method in brief: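 ATP content as viability readout: CellTiter-Glo luminescence, 30 min room temperature, in PR-UAS-bla HEK293T cells after 16 hr compound/R5020 treatment at 37C and 5% CO2.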

[4] = qHTS assay to identify small molecule antagonists of the TGF-beta/Smad signaling pathway - cell viability counter screen (AID 1346824); note: nearly all actives have a fitted effect of over 50% in size
Method in brief: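 Cytotoxicity counter-screen run in the same wells as the beta-lactamase Smad reporter read: CellTiter-Glo luminescence after 30 min at room temperature. HEK 293T SBE-bla cells had 5 hr compound exposure at 37 C with TGF-beta1 (0.25 ng/mL stock).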

[5] = qHTS assay to identify small molecule agonists of the TGF-beta/Smad signaling pathway (AID 1346859; active = well fitted activation curve with a large enough effect in the signal ratio in the repeat runs, not every such curve was filed as active; the % refers to the signal ratio; note: series mostly up to about 77 µM)
Method in brief: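 Stable Smad binding element-beta-lactamase HEK 293T cells; 5 hr compound exposure at 37 C under 5% CO2; 2 hr room-temperature substrate step; fluorescence excited at 405 nm, collected at 460 nm and 530 nm.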

[6] = Human pregnane X receptor (PXR) small molecule agonists, qHTS cell viability counter screen (AID 1346977); note: nearly all actives have a fitted effect of over 50% in size; note: potency is the fitted concentration of half-maximal effect
Method in brief: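 Readout is CellTiter-Fluor fluorescence from PXR-Luc HepG2 cells. Plated cells rested 5hr, then were treated with compounds for 24hr at 37C and 5% CO2, with reagent present during the last hour.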

[7] = Caspase-3/7 induction in HepG2 cells by small molecules, qHTS assay (AID 1346978); note: nearly all actives have a fitted effect of over 15% in size
Method in brief: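 Caspase-3/7 induction was measured by Caspase-Glo 3/7 luminescence (30 min, room temperature) after a 17 hr compound exposure of wild-type HepG2 cells seeded at 2,000 per well and pre-incubated 5 hr.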

[8] = Caspase-3/7 induction in CHO-K1 cells by small molecules, qHTS assay (AID 1346980); note: nearly all actives have a fitted effect of over 15% in size
Method in brief: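 Luminescent Caspase-Glo 3/7 read (30min, room temperature) quantified apoptosis induction. Cells were wild-type CHO-K1, treated with compound for 17hr at 37 C and 5% CO2.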

[9] = Caspase-3/7 induction in HepG2 cells by small molecules, qHTS cell viability counter screen (AID 1346981); note: nearly all actives have a fitted effect of over 30% in size; note: potency is the fitted concentration of half-maximal effect
Method in brief: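 In this quantitative HTS counter screen, compounds delivered in DMSO were left on unmodified HepG2 cells for 16 hr at 37 C. Viability was then determined fluorometrically with CellTiter-Fluor, in parallel with caspase-3/7 induction in the same wells.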

[10] = molecular target: Nuclear receptor subfamily 1 group I member 2 (Homo sapiens) (UniProt O75469); assay: Human pregnane X receptor (PXR) small molecule agonists, qHTS assay (AID 1346982); note: nearly all actives have a fitted effect of over 35% in size; note: potency is the fitted concentration of half-maximal effect
Chain of Nuclear receptor subfamily 1 group I member 2 (Homo sapiens) (O75469 whole entry, looked up): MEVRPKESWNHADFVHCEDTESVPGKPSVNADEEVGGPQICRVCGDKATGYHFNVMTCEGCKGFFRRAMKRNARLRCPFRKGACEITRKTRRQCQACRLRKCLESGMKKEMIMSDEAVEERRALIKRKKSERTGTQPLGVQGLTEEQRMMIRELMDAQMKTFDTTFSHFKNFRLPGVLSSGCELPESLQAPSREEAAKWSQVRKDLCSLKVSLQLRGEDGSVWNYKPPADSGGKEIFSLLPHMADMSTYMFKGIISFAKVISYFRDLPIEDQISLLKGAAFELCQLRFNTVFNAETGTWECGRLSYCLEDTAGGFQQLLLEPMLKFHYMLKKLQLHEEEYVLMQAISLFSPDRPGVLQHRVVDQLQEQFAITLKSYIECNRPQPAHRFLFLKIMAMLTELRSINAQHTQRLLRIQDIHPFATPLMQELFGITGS
Method in brief: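 Reporter HepG2 cells expressing PXR-Luc are cultured in charcoal-stripped FBS (5%), treated with compounds for 24 hr at 37 C, and assayed by ONE-Glo luminescence after 30 min at room temperature.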

[11] = qHTS assay to identify small molecule agonists of the TGF-beta/Smad signaling pathway - cell viability counter screen (AID 1346829); note: top concentration of the series differs between compounds; nearly all actives have a fitted effect of over 45% in size
Method in brief: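 Compound-treated SBE-bla HEK 293T cells (5 hr, 37 C) were assessed for viability with CellTiter-Glo in parallel with the reporter read.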

[12] = Caspase-3/7 induction in CHO-K1 cells by small molecules, qHTS cell viability counter screen (AID 1346979); note: nearly all actives have a fitted effect of over 35% in size; note: potency is the fitted concentration of half-maximal effect
Method in brief: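 To flag cytotoxic compounds, treated CHO-K1 wild-type cells were given CellTiter-Fluor at 16hr and read fluorescently after 1hr at 37C; the caspase-3/7 luminescence was measured in these same wells.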

[13] = qHTS assay to identify small molecule agonists of the progesterone receptor (PR) signaling pathway - cell viability counter screen (AID 1346799; calls by dose curve; note: nearly all actives have a fitted effect of over 45% in size; note: potency is the fitted concentration of half-maximal effect)
Method in brief: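 Cytotoxicity in PR-bla HEK293T cells: 16 h compound, 37C; CellTiter-Glo added post-FRET read; luminescence after 30 min RT.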

[14] = molecular target: Thyrotropin-releasing hormone receptor (Homo sapiens) (UniProt P34981); assay: qHTS assay to identify small molecule antagonists of the thyrotropin-releasing hormone receptor (TRHR) signaling pathway (AID 1346877; active = well fitted inhibition curve with a large enough effect in the repeat runs, not every such curve was filed as active; note: series mostly up to about 51 µM)
Chain of Thyrotropin-releasing hormone receptor (Homo sapiens) (P34981 whole entry, looked up): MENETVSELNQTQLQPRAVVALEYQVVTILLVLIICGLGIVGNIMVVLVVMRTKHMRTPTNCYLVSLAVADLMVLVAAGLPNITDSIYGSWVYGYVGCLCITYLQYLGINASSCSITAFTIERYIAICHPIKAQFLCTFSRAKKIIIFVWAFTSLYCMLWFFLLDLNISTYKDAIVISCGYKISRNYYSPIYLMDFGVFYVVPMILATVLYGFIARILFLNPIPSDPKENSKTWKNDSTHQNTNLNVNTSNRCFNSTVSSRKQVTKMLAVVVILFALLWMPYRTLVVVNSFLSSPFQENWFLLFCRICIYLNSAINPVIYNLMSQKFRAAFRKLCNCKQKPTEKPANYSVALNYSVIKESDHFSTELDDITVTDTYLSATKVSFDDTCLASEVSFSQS
Method in brief: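 Kinetic fluorescence (3 min, 1 s resolution) following stimulation with TRH at 1 nM final; HEK293 cells bearing human TRHR; 5 min compound preincubation at RT; concentration-response over 15 points, triplicates.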

[15] = molecular target: Thyrotropin-releasing hormone receptor (Homo sapiens) (UniProt P34981); assay: qHTS assay to identify small molecule agonists of the thyrotropin-releasing hormone receptor (TRHR) signaling pathway (AID 1346891; calls by dose curve;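 note: HEK293 cells expressing TRHR with calcium dye readout; series mostly up to about 58 µM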)
Method in brief: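 In 1536-format, 1500 TRHR-Hek293 cells per well grew 18 h, took up calcium dye for 2 h at 37 °C, received compound, and were read kinetically; 15-point titrations, triplicates.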

[16] = molecular target: Progesterone receptor (Homo sapiens) (UniProt P06401); assay: qHTS assay to identify small molecule antagonists of the progesterone receptor (PR) signaling pathway (AID 1346795; active = well fitted inhibition curve with a large enough effect in the signal ratio in the repeat runs, not every such curve was filed as active; the % refers to the signal ratio)
Method in brief: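 Inhibition of R5020-induced (1 nM final) beta-lactamase reporter signal in PR-UAS-bla HEK293T cells was scored by FRET fluorescence after overnight (16 hr) compound treatment.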

[17] = molecular target: Nuclear receptor subfamily 1 group I member 2 (Rattus norvegicus) (UniProt Q9R1A7); assay: Rat pregnane X receptor (rPXR) activation by small molecules, qHTS assay (AID 1346983); conditions: rPXR luciferase reporter cells, One-Glo luminescence, 24 h; max activation: hits give high values; note: nearly all actives have a fitted effect of over 20% in size
Chain of Nuclear receptor subfamily 1 group I member 2 (Rattus norvegicus) (Q9R1A7 whole entry, looked up): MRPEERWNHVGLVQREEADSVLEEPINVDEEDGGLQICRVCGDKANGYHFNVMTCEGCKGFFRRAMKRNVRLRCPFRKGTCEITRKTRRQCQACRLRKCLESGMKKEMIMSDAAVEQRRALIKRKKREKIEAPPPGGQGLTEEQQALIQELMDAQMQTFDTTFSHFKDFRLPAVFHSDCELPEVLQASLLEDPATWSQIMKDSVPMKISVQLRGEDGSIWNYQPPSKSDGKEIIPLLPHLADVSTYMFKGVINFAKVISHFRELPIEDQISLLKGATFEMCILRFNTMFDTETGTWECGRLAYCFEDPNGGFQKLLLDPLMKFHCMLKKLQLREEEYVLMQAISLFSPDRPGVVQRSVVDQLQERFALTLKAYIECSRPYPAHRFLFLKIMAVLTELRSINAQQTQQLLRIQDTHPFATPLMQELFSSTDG
Method in brief: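 Luminescent readout (One-Glo luciferase, 30 min room temperature) followed 24 hr compound treatment at 37 C of rPXR cells plated 2,000 per well and preincubated 5hr; qHTS format with compounds delivered in DMSO.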

[18] = molecular target: Nuclear receptor subfamily 1 group I member 2 (Homo sapiens) (UniProt O75469); assay: Human pregnane X receptor (PXR) activation by small molecules, qHTS assay (AID 1346985); note: nearly all actives have a fitted effect of over 40% in size
Method in brief: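 DPX-2 cells (HepG2 co-transfected with a PXR response element and a CYP3A4-promoter luciferase construct) were seeded at 2,000 per well, rested 5 hr at 37C, then exposed to DMSO-dissolved compounds for 24 hr. Activation was read as luciferase luminescence.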

SMILES	Potency [1]	Potency [2]	Potency [3]	Potency [4]	Potency [5]	Potency [6]	Potency [7]	Potency [8]	Potency [9]	Potency [10]	Potency [11]	Potency [12]	Potency [13]	outcome [14]	Potency [15]	Potency [16]	max activation [17] [%]	Potency [18]
c1ccc(C[n+]2cccc3ccccc32)cc1	inactive	inactive	inactive	inactive	inactive	inactive	inactive	inactive	inactive	inactive	–	–	–	–	–	–	–	–
CCCCCCCC/C=C\CCCCCCCCCCCC(=O)O	inactive	inactive	inactive	inactive	inactive	inactive	–	inactive	inactive	–	inactive	inactive	–	–	–	–	–	–
C=C(C)C(=O)OCCOCCOC(=O)C(=C)C	inactive	inactive	inactive	inactive	inactive	inactive	inactive	inactive	inactive	inactive	inactive	inactive	inactive	inactive	inactive	–	–	–
CC(=O)Nc1cc(S(=O)(=O)O)cc2cc(S(=O)(=O)O)c(N=Nc3ccccc3)c(O)c12	17.2 µM (active)	–	inactive	inactive	inactive	21.7 µM (active)	inactive	inactive	24.3 µM (active)	inactive	inactive	27.3 µM (active)	–	inactive	–	inactive	–	–
O=C=Nc1ccc(Cl)c(Cl)c1	inactive	inactive	–	inactive	inactive	inactive	–	inactive	inactive	26.9 µM (active)	inactive	–	23.9 µM (active)	–	–	–	–	–
O=C(O)CCc1nc(-c2ccccc2)c(-c2ccccc2)o1	inactive	inactive	inactive	inactive	inactive	–	–	inactive	–	–	inactive	–	–	inactive	inactive	–	-4.22	inactive
